Experimental data from PubChem BioAssay (NCI).
About 83,000 compounds went through this panel and 20% of them were active in at least one assay; those are over-represented in the sample as a whole.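 Plates (96-well) were seeded with cells, treated with compound at one concentration, and incubated for 48 hours before percent growth was determined.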 Values without a mark were called inactive. Activity calls are given as the source filed them. The calls were made as follows: active = growth percent below 10; inactive = the rest.

system: MDA-MB-468 breast; assay: NCI-60 one-dose screen, 48 h (100 = growth as untreated, 0 = no growth, -100 = all killed); details: 10 µM unless noted

Structure (SMILES) | growth
CC[C@@H]1NC(=O)[C@H]([C@H](O)[C@H](C)C/C=C/c2ccc(CN3C(=O)C(C)=C(C)C3=O)cc2)N(C)C(=O)[C@H](C(C)C)N(C)C(=O)[C@H](CC(C)C)N(C)C(=O)[C@H](CC(C)C)N(C)C(=O)[C@@H](C)NC(=O)[C@H](C)NC(=O)[C@H](CC(C)C)N(C)C(=O)[C@H](C(C)C)NC(=O)[C@H](CC(C)C)N(C)C(=O)CN(C)C1=O | 53.1%
CCCC(=O)Oc1ccc(/C(=C(\C)c2ccc(OC)cc2)c2ccc(OCCN3CCCCC3)cc2)cc1 | 68.6%
CCC(=O)N1C/C(=C/c2ccc(OC)cc2)C(=O)/C(=C/c2ccc(OC)cc2)C1 | -25.6% (active)
O=C1C=CC(=O)c2c1nc1n2CCCC1 | 90.2%
COc1cc(CNS(=O)(=O)c2ccc(C)cc2)ccc1OCc1cn(-c2ccccc2)nn1 | 70.7%
C=C1C(=O)O[C@H]2[C@H]1CC/C(COC(=O)NCc1ccc(Cn3c(=O)sn(-c4ccc(I)cc4)c3=O)cc1)=C\CC[C@@]1(C)O[C@@H]21 | 29.6%
CCOc1ccc(Cc2nccc3cc(OCC)c(OCC)cc23)cc1OCC | 61.4%
CCN1C(=O)N(CC)C2C1NC(=O)N2/N=C/C=C/c1ccccc1 (centres undefined) | 19.5%
C[n+]1c2ccccc2nc2ccccc21 | 9.7% (active)
CCCCCCCn1cc2c(N[C@H](C)c3ccccc3)ncnc2n1 | 119%
O=C(Nc1ccc(-n2ccc3c(NC(=O)c4ccccc4)nccc32)cc1)c1cccc(C(F)(F)F)c1 | 16.8%
COc1ccc2c(c1)O/C(=C\c1ncc([N+](=O)[O-])n1C)C2=O | -7.9% (active)
COc1ccc(NC2=C(Cl)C(=O)C(C)=C(C)C2=O)cc1 | -38.4% (active)
CCCCc1nc(Cl)c(C2CC(c3ccc(S(N)(=O)=O)cc3)=NN2c2ccc(C#N)cc2)[nH]1 (centres undefined) | 64.5%
Cc1ccc(C2CC(c3cccc(Nc4ccncc4)c3)=Nc3c(N)nc(N)nc3N2)cc1 (centres undefined) | 60.2%
O=S(=O)(Oc1ccc(-c2cn3ccoc3n2)cc1)c1cccc(C(F)(F)F)c1 | 86.9%
C=CCn1c(C)nc2cc(Nc3nc(N4CCCC4)nc4nc[nH]c34)ccc21 | 51.1%
Clc1ccccc1-c1nc2ccccc2[nH]1 | 88.3%
COC12CC(=O)C(C(C)=O)=C(O)C1(C)c1c(O)c(C)c(O)c(C(C)=O)c1O2 (centres undefined) | 68.9%
O=c1cc(Cc2ccc([N+](=O)[O-])cc2)[nH]c(=O)[nH]1 | 105%

Structure (SMILES) | growth
CCNC(=O)Oc1ccc(/C(=C(/C)c2ccc(Cl)cc2)c2ccc(OCCN(C)C)cc2)cc1 | 67%
O=[N+]([O-])c1ccc2c(c1)Cc1cc(F)ccc1-2 | 53.9%
CSc1nc2ccccc2cc1/C=[N+](\[O-])c1ccccc1 | 88%
CC(=O)/C(=C/c1ccc(Br)cc1)C(=O)c1ccccc1 | 92.3%
COc1cc2nc(-c3ccc(Cl)cc3)cc(OCCCN3CCCCC3)c2cc1OC | 47.7%
NC1=CC(=O)C(=O)c2cccnc21 | 81.3%
COc1ccc(-c2nnc(SCC(=O)Nc3ccc(C(=O)/C=C/c4ccc(Cl)cc4)cc3)n2-c2ccccc2)cc1 | 97.9%
Cc1ccc(C(=O)Nc2ccc(CN3CCN(C)CC3)c(C(F)(F)F)c2)cc1C#Cc1cncc2ncccc12 | 37.3%
O=S(=O)(NCCNc1nccc(-c2c(-c3ccc(F)c(O)c3)nc3sccn23)n1)c1ccccc1 | 83.2%
CC[C@H](C)C(=O)O[C@H]1CCC=C2C=C[C@H](C)[C@H](CC[C@@H]3CC=CC(=O)O3)[C@H]21 | 85%
CC(=O)c1nc2ccccc2n1CCNC(N)=O | 60.8%
O=C1C(Cl)=C(SC2=NCCN2)C(=O)c2ccccc21 | 0.366% (active)
Cc1ccc(C(=O)c2ccc(CC(=O)N/N=C/c3ccccc3O)n2C)cc1 | 81.1%
CCN1C(=O)N(CC)C2Nn3c(s/c(=C4\C(=O)N(C)c5ccccc54)c3=O)=NC21 (centres undefined) | 12.2%
COC(=O)c1ccc2c(c1)Oc1ccc(Cl)cc1-c1cc(C)nn1-2 | 87%
CCCCNNC(=O)c1ccc(Br)cc1 | 60.1%
O=[N+]([O-])c1ccc(-n2[nH]nnc2=S)cc1 | 123%
COc1cccc(C2C3=C(COC3=O)N(CCO)c3cc4c(cc32)CCC4)c1 (centres undefined) | -51.6% (active)
O=c1ccc(N=Nc2ccccc2)ccc1Cl | -51.2% (active)
